GalR3 antagonist: blocks the human galanin receptor 3. HEK293 GalR3-CNG cAMP membrane potential fluorescence; galR3 body fused to GalR1 C-terminus. inhibition, % at 3 µM. hit rate 0.44% among 360,000;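 active means inhibition above the screen-wide average plus 3 SD, cut at about 13% in these data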;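 further: forskolin and galanin both at EC90 stimulate the cells; cAMP rise reported by CNG channel membrane potential dye signal; 0% = forskolin plus galanin with DMSO and 100% = forskolin alone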
Target sequence (O60755 1-299 limits assumed): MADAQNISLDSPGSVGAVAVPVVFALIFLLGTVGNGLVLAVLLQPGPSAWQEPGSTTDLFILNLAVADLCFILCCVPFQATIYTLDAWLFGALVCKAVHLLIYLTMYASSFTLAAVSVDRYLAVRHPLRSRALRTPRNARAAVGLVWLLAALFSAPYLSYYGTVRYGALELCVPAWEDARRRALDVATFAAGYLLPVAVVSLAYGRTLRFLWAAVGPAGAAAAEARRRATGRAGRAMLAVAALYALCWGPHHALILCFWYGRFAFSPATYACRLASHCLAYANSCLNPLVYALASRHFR
Hsp70 activator: transcriptional activators of Hsp70; HeLa Hsp70 promoter luciferase reporter, luminescence; scaled: vehicle 0, proteasome-inhibitor control 100%; hit rate 0.04% among 200,000; activation, % at 10 µM;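 active means activation above the mean across all tested compounds plus 3 SD, cutoff set per campaign, cut at about 5.5% in these data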;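 further: 100% = MG132 at 30 µM as the positive control and 0% = DMSO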
SMARCA2 activ: SMARCA2 function activation, primary screen. activation, % at 9.1 µM. MG213 cells, MMTV-luciferase reporter, dexamethasone, overnight. hit rate 1% among 370,000; in the data active means activation above about 7.8%;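 further: 0% = vehicle wells and 100% = reference activator wells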
FXN GAA850 act: increases GAA850 frataxin promoter reporter activity. HEK293 lucGAA850 FXN promoter luciferase reporter, 24 h; percent of 10 µM SAHA response. activation, % at 6 µM. hit rate 0.56% among 360,000. AID 540364;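 active means activation above the average of all compounds screened plus 3 SD, cutoff fixed separately per campaign, cut at about 7.5% in these data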;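 further: 0% = DMSO wells and 100% = 10 µM SAHA wells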
HIF activator: HIF pathway transcriptional activation; U2OS HRE-luciferase reporter, luminescence; normalized: DMSO 0%, desferrioxamine 100%; activation, % at 7.5 µM (by protocol); hit rate 0.32% among 300,000; AID 1910;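 active means mean activation of at least 10% of the iron chelator positive control signal, with at least half of replicates also reaching 10%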
SMARCA2 conf: SMARCA2 activation, confirmation screen. shares compounds with SMARCA2 activ. MG213 cells, MMTV-luciferase with dexamethasone, luminescence, overnight; MG213 cells expressing E1A, Rb sequestered; DMSO wells 0%, reference activator 100%. activation, % at 9.1 µM. hit rate 30% among 3,500. AID 652260;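 active means activation above its plate's cutoff, the mean activation of tested wells plus 3 SD, cut at about 7.9% in these data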
GAL4-VP16 Luc: activates GAL4-VP16 luciferase, flagging SMARCA2 activator hits; hit rate 41% among 3,500; activation, % at 9.1 µM; HEK293 GAL4-VP16 pG5luc reporter, luciferase luminescence; scaled: DMSO wells 0%, SAHA wells 100%; shares compounds with SMARCA2 activ;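 active means activation above the solvent-only control well mean plus 3 SD, averaged across control plates, cut at about 5.2% in these data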
* hit, by the source's call; nt = not tested or not shown. A selection: hits, their analogues and other compounds. The true share with any hit is near 2.2%.

SMILES | GalR3 antagonist | Hsp70 activator | SMARCA2 activ | FXN GAA850 act | HIF activator | SMARCA2 conf | GAL4-VP16 Luc
Cn1ccc(C(=O)N/N=C/c2c[nH]c3ccccc23)n1 | -9.2 | nt | 15.7* | 3.8 | 0.8 | 8.0* | 3.6
COC(=O)[C@H](C(C)C)N1Cc2nnn(Cc3ccc(C)cc3)c2-c2ccccc2S1(=O)=O | nt | nt | 1.1 | nt | nt | nt | nt
CNC(=O)c1nnsc1S(=O)(=O)c1ccc(Cl)cc1 | -2.1 | 0.0 | -10.6 | -15.4 | -1.1 | nt | nt
Cc1ccccc1NC(=O)OC1CC2CC1[C@H]1CCCCN1[C@H]2Cc1ccccc1 (stereo not given in full) | nt | nt | -2.7 | nt | nt | nt | nt
C/C(CC(=O)Nc1ccc2c(c1)OCCO2)=N\NC(=O)c1ccccn1 | -4.2 | 0.4 | 9.5* | 2.3 | 3.3 | 1.5 | 1.5
COC(=O)c1cc2c(c3c4cc(F)ccc4n(S(=O)(=O)c4ccccc4)c13)C(=O)N(C)C2 | -7.3 | nt | -2.5 | nt | nt | nt | nt
CN(c1cccc(NC(=O)COc2ccc(Cl)cc2Cl)c1)S(C)(=O)=O | 0.8 | -0.2 | 9.4* | 3.3 | 2.3 | 0.3 | 9.1*
Cc1cccnc1Nc1nc(-c2ccccc2)cs1 | -8.9 | nt | 2.9 | 3.8 | 2.3 | nt | nt
Cc1ccc(S(=O)(=O)N/N=C\c2ccc(Cl)c([N+](=O)[O-])c2)cc1 | -9.4 | -0.1 | 10.9* | 0.9 | 1.6 | 0.7 | -0.5
O=C(Nc1ccccc1)C1CCCN(S(=O)(=O)c2ccc(-n3cnnn3)cc2)C1 (stereo not given) | 5.0 | -0.3 | -4.0 | -1.2 | 0.1 | nt | nt
CN(C)CC(=O)N[C@H]1C[C@@H]2O[C@@H](CO)CC[C@@H]2O[C@@H]1CCc1ccc(C2=CCCCC2)cc1 | nt | nt | -1.3 | nt | nt | nt | nt
CCC(=O)OCCCN1CCC2(CCC(c3ccccc3)CC2)C1=O (stereo not given) | nt | nt | -3.4 | nt | nt | nt | nt
CC(C)=CCNc1ncnc2c1c(C#N)cn2C1OC(CO)C(O)C1O (stereo not given) | -3.4 | nt | 41.2* | -1.6 | nt | 58.9* | 0.1
C#CCCCN([C@H](C(=O)OC)C(C)C)S(=O)(=O)c1ccc(F)cc1Br | nt | nt | -4.5 | nt | nt | nt | nt
CCOC(=O)c1ccc2ncc(C(=O)OCC)c(NCc3ccco3)c2c1 | -5.0 | -0.2 | 13.3* | 2.4 | 0.1 | 0.4 | 3.5
Cc1c(O)ccc(/C=N/Nc2ncccc2[N+](=O)[O-])c1O | -8.7 | nt | 2.8 | 0.5 | 8.4 | nt | nt
O=C(OCC(=O)N1CCCC1=O)c1nc(Cl)c(Cl)c(Cl)c1Cl | -2.0 | nt | 34.0* | 6.8 | 1.8 | 7.2 | 3.6
CCCCN(C)CCCNC(=O)c1cc(=O)[nH]c2ccc(S(=O)(=O)N3CCCCC3C)cc12 (stereo not given) | -5.5 | 0.3 | 8.2* | -1.3 | -0.7 | 0.0 | 0.6
CCOC(=O)C1=NOC(C(C)=O)(C(=O)Nc2cc(C)cc(C)c2)C1 (stereo not given) | nt | nt | -2.4 | nt | nt | nt | nt
COc1ccc(C(=O)Nc2ccc(NC(=O)c3ccccn3)cn2)cc1 | -7.8 | nt | 3.2 | 0.1 | 1.6 | nt | nt
CNc1cccc(-c2ccc(C(=O)N3CCOCC3)cc2)n1 | -2.8 | nt | 10.3* | 2.2 | nt | 7.7 | 0.0
O=C(Nc1ccccc1C(=O)NCCc1ccccc1)c1ccco1 | -0.6 | 0.1 | 9.1* | 2.7 | 2.0 | 10.7* | 7.4*
Cc1ccc(NC(=O)N2CCN(Cc3ccc4c(c3)OCO4)CC2)cc1 | -2.9 | -0.4 | -1.4 | 1.4 | -0.3 | nt | nt
CN1CCN(Cc2nc3ccccc3c(=O)n2Cc2nc(-c3cccc([N+](=O)[O-])c3)cs2)CC1 | 1.0 | -0.2 | 0.6 | -1.9 | nt | nt | nt
CC1CCCC(C)N1CCCNC(=O)CN1C(=O)c2cccnc2Oc2ccc(Cl)cc21 (stereo not given) | -1.5 | nt | 8.9* | -0.2 | 1.2 | -0.7 | 0.9
SMILES | GalR3 antagonist | Hsp70 activator | SMARCA2 activ | FXN GAA850 act | HIF activator | SMARCA2 conf | GAL4-VP16 Luc
O=C(c1ccc(Cl)c(Cl)c1)N1CCC(Oc2cccnc2)CC1 | nt | nt | -1.2 | nt | nt | nt | nt
Cc1ccc(NC(=O)NNC(=O)CSC2CCc3ccccc32)c(C)c1 (stereo not given) | -7.0 | nt | -1.1 | nt | nt | nt | nt
CNc1cccc(-c2ccc(N3CCN(C)CC3)nc2)n1 | -5.5 | nt | 9.1* | 6.4 | nt | 11.7* | 7.7*
COc1cc(C=NN=c2sc3ccccc3n2C)ccc1OCCO | -7.5 | nt | 11.0* | nt | nt | 10.2* | 11.8*
CC(C)Oc1ccc(C2CC(=O)N(c3cccc(C(=O)O)c3)C2=O)cc1 (stereo not given) | -5.7 | -0.4 | 9.8* | 2.4 | 0.8 | 2.1 | 2.3
COC(=O)c1cc2c(c3c4cc(OC)ccc4n(C(=O)c4ccccc4)c13)C(=O)N(Cc1ccco1)C2 | -4.7 | nt | 2.0 | nt | nt | nt | nt
